G9a inh = G9a (human) methyltransferase inhibition | hit rate 8.8% among 350,000 | Q96KQ7 | Potency, µM (highest dose often 102 µM), without a hit: at the top dose activity, negative = inhibition, usual class: inhibitors | G9a H3K9 monomethylation, AlphaScreen, 2 h; note: potency is the fitted concentration of half-maximal effect; % is set by controls: 0 for no effect and ±100 for the full control effect; nearly all actives have a fitted effect of over 75% in size
Target sequence (Q96KQ7 913-1193 limits assumed): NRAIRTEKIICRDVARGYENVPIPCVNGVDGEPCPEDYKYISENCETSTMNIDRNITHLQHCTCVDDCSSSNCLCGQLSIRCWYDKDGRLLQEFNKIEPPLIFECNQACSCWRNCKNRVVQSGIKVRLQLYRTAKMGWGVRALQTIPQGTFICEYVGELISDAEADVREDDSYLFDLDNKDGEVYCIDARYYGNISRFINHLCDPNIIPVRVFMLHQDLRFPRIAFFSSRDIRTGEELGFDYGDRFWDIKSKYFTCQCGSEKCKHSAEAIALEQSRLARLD
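Compounds were preincubated with 20 nM G9a for 15 min, after which biotinylated H3K9 peptide (500 nM) and SAM (20 uM) started a 2 h room-temperature reaction. Monomethylated product was quantified by antibody-based AlphaScreen chemiluminescence.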
BAZ2B block = inhibitors of human BAZ2B bromodomain; AlphaScreen BAZ2B-H3K14Ac peptide displacement; Potency, µM (doses to about 114 µM), for the others: at the highest dose activity change, negative = inhibition, most hits filed as inhibitors; hit rate 4.4% among 360,000; note: potency is the fitted concentration of half-maximal effect; % is set by controls: 0 for no effect and ±100 for the full control effect; nearly all actives have a fitted effect of over 60% in size
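In this displacement format the biotinylated H3(5-23) peptide acetylated at Lys14 serves as ligand at 50 nM, with BAZ2B at 50 nM in PBS pH 7.4 containing 0.01% Tween-20. Donor and acceptor beads are 10 ug/mL final.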
PLK1 PBD inh = inhibitors of human PLK1 polo-box domain binding. Plk1 PBD binding of FITC phosphopeptide, fluorescence polarization. Potency, µM, for the others: max response, negative = inhibition, usual class: inhibitors. hit rate 2.8% among 360,000. P53350; note: potency is the fitted concentration of half-maximal effect; series mostly up to about 57 µM; % is set by controls: 0 for no effect and ±100 for the full control effect; nearly all actives have a fitted effect of over 65% in size
JMJD2A Tudor = inhibitors of human JMJD2A Tudor domain; hit rate 4.4% among 390,000; Potency, µM (series often up to 114 µM), for the others: at the top dose activity change, negative = inhibition, actives largely listed as inhibitors; AlphaScreen JMJD2A-Tudor / H3K4me3 peptide binding; AID 504339; note: potency is the fitted concentration of half-maximal effect; % is set by controls: 0 for no effect and ±100 for the full control effect; nearly all actives have a fitted effect of over 50% in size
HP1b chromo inh = inhibitors of HP1-beta chromodomain binding to methylated histone tails. Potency, µM (series often up to 114 µM), for inactives: top-dose activity change, negative = inhibition, most hits filed as inhibitors. P83916. AlphaScreen HP1-beta / biotin-H3K9me3 peptide binding. hit rate 0.56% among 390,000; note: potency is the fitted concentration of half-maximal effect; nearly all actives have a fitted effect of over 70% in size
Target sequence (P83916 whole entry, looked up): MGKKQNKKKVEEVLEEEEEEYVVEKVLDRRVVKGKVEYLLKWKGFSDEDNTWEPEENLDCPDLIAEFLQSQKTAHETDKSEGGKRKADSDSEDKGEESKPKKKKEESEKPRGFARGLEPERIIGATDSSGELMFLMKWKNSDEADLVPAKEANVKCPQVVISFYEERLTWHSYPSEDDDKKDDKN
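Compound inhibition of the preformed complex between 50 nM HP1-beta and 50 nM biotinylated H3K9me3 peptide was read by AlphaScreen. Buffer was PBS pH 7.4 with 0.01% Tween-20. Incubations ran 30 min at room temperature, with 10 ug/mL donor/acceptor beads.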
PI5P4Ka inh = PI5P4K alpha (human) kinase inhibition | hit rate 1.2% among 330,000 | max response, % | P48426 | PI5P4Kalpha enzyme, ADP-Glo luminescence, 60 min; active compounds read low; active = max response of -50% or lower; inconclusive = between -30% and -50%; inactive = -30% or higher; note: value at the top dose of about 77 µM; % is set by controls: 0 for no effect and ±100 for the full control effect
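Compounds were pin-transferred onto PI5P4Kalpha and substrate in HEPES pH 7.4 buffer with EGTA, CHAPS and 5% DMSO. ATP (5 microM final) started the reaction, which ran 60 minutes at room temperature before ADP-Glo detection.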
Numbers without * were called inactive; ? = inconclusive; nt = no result shown; ! = a repeat was not active; [ ] = another dose, or the depositor's remark. Compounds with a hit are over-represented: about 12% of the library has one in this group of screens. Unless noted, calls come from the whole dose curve; as a rule, active = well fitted curve in the direction sought with a large enough effect; inconclusive = small, poorly fitted or top-dose-only effect, or another doubt; inactive = no such curve, though single readings can be large; an effect the other way counts as inactive or inconclusive.

SMILES	G9a inh	BAZ2B block	PLK1 PBD inh	JMJD2A Tudor	HP1b chromo inh	PI5P4Ka inh
O=C(Cn1ncc2c([nH]c3ccccc32)c1=O)N1CCN(c2ccccc2F)CC1	1%[59 µM]	-6%	27µM*	?	3%	-1
CC(=O)c1sc2nc(C)c3c(c2c1N)CCCC3	6%	-14%	-13%	22%	85%	-2
O=C(CNc1ccc(Br)cc1)Nc1ccc(S(=O)(=O)N2CCCCC2)cc1	nt	nt	2%	nt	nt	2
Cc1cccc(C(=O)OCC(=O)NCc2ccco2)c1	-7%[59 µM]	?	-7%	?	-26%	-26
CCOc1ccc(-c2nnc(SCC(=O)Nc3ccc(C)cc3C)o2)cc1	-6%[59 µM]	-4%	nt	79µM*	27%	nt
Cc1ccc(S(=O)(=O)Nc2ccc(S(=O)(=O)Nc3nccs3)cc2)c([N+](=O)[O-])c1	nt	?	-20%	?	12%	4
CCCS(=O)(=O)N1CCN(CCCc2ccccc2)CC1	10µM*	79µM*	0%	5.6µM*	?	nt
Cc1ccc(O)c(NC(=O)CCCC(=O)O)c1	-2%	3%	-1%	-8%	14%	nt
Cc1cccc(N(CC(=O)O)CC(=O)O)c1	11µM*	-31%	4%	-35%	1%	1
COc1ccc(N2CCN(c3cc(C(=O)Nc4cc(OC)c(OC)c(OC)c4)ncn3)CC2)cc1OC	nt	nt	0%	nt	nt	1
COCCn1nnnc1C(c1ccccc1OC)N1CCN(C(=O)c2ccco2)CC1 (stereo not drawn)	50µM*	-26%	-6%	?	52%	0
COC(=O)c1cccc(NC2=NS(=O)(=O)c3ccccc32)c1	1%[59 µM]	7%	nt	5%	38%	nt
NC(=O)c1cc(Cc2ccccc2)sc1NC(=O)c1ccco1	?	7%	17µM*	-21%	-20%	nt
CN(C)/C=C1\C(=O)ON=C1c1ccccc1	?	-2%	-7%	-8%	23%	-2
COc1ccc(N2CCN(c3ncnc4c3[nH]c3ccccc34)CC2)cc1	13µM*	?	2%	50µM*	-13%	0
O=C(/C=C/c1ccc([N+](=O)[O-])cc1)N(c1ccccn1)C1CCCCC1	5.6µM*	nt	?	56µM*	?	?
COc1cc2c(cc1OC)-c1cc(=Nc3c(C)cc(C)cc3C)n(C)c(=O)n1CC2	21µM*	nt	nt	?	-25%[57 µM]	nt
Cc1ccc(Cl)cc1-n1ncc2c(NCCC3=CCCCC3)ncnc21	37%[59 µM]	11%	nt	3%	40%	nt
O=C(O)Cc1c[nH]c2ccc(O)cc12	24µM*!	nt	5%	-9%	30%	3
N#CN=c1snc(-c2ccccc2Cl)n1-c1ccc(F)cc1	nt	nt	nt	-6%[57.1 µM]	9%[57 µM]	nt
CCOc1ccc(NC(=O)c2ccc3c(=O)n4nc(Nc5ccccc5C)sc4nc3c2)cc1	?	-13%	nt	1%	45%	nt
Cc1cc(NC(=O)C(C)SCC(=O)OC(C)C(=O)Nc2ccc(F)cc2Cl)no1 (stereo not drawn)	?	7%	-1%	-7%	31%	1
COc1ccc(NC(=O)CNc2ccc(OC)c(S(=O)(=O)N3CCOCC3)c2)cc1	nt	nt	0%	nt	nt	1
Cc1cc(O)c(NC(=O)c2ccc(Br)o2)cc1C	26%[12.7 µM]	50µM*	3%	-26%	2%	-4
COc1cc(NC(=S)N2CCN(C)CC2)c(OC)cc1Cl	40µM*	-19%	19µM*	1%	12%	-4
SMILES	G9a inh	BAZ2B block	PLK1 PBD inh	JMJD2A Tudor	HP1b chromo inh	PI5P4Ka inh
CCCCCOc1ccc(Cl)cc1CN1CCOCC1	-7%	11%	-4%	16%	80%	12
Cc1cc(N)c2ccccc2[n+]1CCCCCCCCCC[n+]1c(C)cc(N)c2ccccc21	50µM*!	nt	nt	nt	nt	nt
CCCCN(C)CCNC(=O)c1cc(-c2cccnc2)nc2ccc(S(=O)(=O)N3CCC(C)CC3)cc12	50µM*	-19%	27µM*	?	3%	-8
CCOCCCn1c(SCC(=O)NCc2ccccc2)nc2c(sc3ccccc32)c1=O	-27%[59 µM]	-2%	nt	-29%	68%	nt
CCOCCCn1c(SCc2nc3sc(C(=O)O)c(C)c3c(=O)[nH]2)nnc1-c1ccc(Cl)cc1	20µM*	-35%	-1%	?	37%	?
C=CCn1c(SCC(=O)Nc2ccc(F)cc2)nc2cc(C(=O)O)ccc2c1=O	-29%	-10%	-10%	1%	29%	-51*
COc1cc(C2C(C#N)=C(N)Oc3n[nH]c(-c4cccnc4)c32)cc(Br)c1O (stereo not drawn)	?	-29%	-8%	-34%	9%	-63*
CC(C)(C)N=C1NN=C(c2ccc(Cl)cc2)CS1	-1%[59 µM]	?	-12%	?	0%	-4
C=CCn1c(C)csc1=Nc1ccccc1C	50µM*	50µM*	30µM*	56µM*	50µM*	-2
CC(=O)Nc1c(C)nn(-c2ccccc2)c1N1CCC(C(=O)NCc2ccc(F)cc2)CC1	4%[59 µM]	4%	nt	1%	28%[57 µM]	nt
COc1ccc(NC(=O)c2cc3c([nH]c2=O)CC(c2ccccc2)CC3=O)cc1 (stereo not drawn)	4%[12.7 µM]	1%	nt	13%	43%	nt
CCOC(=O)c1[nH]c(C)c(C(=O)NCc2cccnc2)c1C	35µM*	13%	0%	-16%	50%	-5
CCCCC[C@@H](C)N1C[C@H](COCc2ccccc2)Oc2cc(N3CCC[C@H]3CO)ccc2S1(=O)=O	nt	nt	-2%	nt	nt	-1
c1ccc(OCCOCCN2CCc3ccccc3C2)cc1	-45%[59 µM]	-2%	1%	-23%	36%	1
Cc1ccc(-n2nc3cc(C)c(N)cc3n2)cc1	1.6µM*	?	-16%	-20%	3%	-4
COC(=O)c1c(NC(=O)c2cccc(N3C(=O)CCC3=O)c2)sc2c1CCN(C(C)=O)C2	79µM*	-27%	-20%	-34%	1%	-2
CC(=O)c1ccc(Nc2nc(-c3sc(C)nc3C)cs2)cc1	nt	nt	-6%	nt	nt	-22
O=C(Nc1ccc(-c2csc(Nc3ccccc3)n2)cc1)c1ccccc1	?	-29%	-1%	-16%	25%	-3
Cc1cccc(N2C(=O)C(CC(=O)Nc3cccc(F)c3)N(Cc3cccs3)C2=O)c1 (stereo not drawn)	-16%[59 µM]	-14%	nt	-5%	50%	nt
Cc1ccccc1NC(=O)OCc1ccccc1	22%	12%	-9%	14%	49%	0
COc1ccc(-c2nnc(SCc3ccccc3F)o2)cc1OC	17%[59 µM]	22%	-1%	28%	26%	-2
CCOc1cc(-c2sc(Nc3ccccc3)n[n+]2-c2ccc(F)cc2)ccc1OC	nt	-5%	24µM*	?	38%	-2
COC(=O)c1ccc(NC(=O)CN2CCN(S(=O)(=O)c3cc(Cl)ccc3OC)CC2)cc1	35µM*	3%	-3%	-9%	22%	-1

High-throughput results: PubChem, National Center for Advancing Translational Sciences (NCATS)
